Data published in PubChem BioAssay AID834 (PCMD, 2007).
Among all 85,000 compounds or so, about 120 (0.14%) were called active. The list comes from a sample in which actives are over-represented; it also holds similar structures and randomly drawn compounds. Unmarked numbers belong to inactive results.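 Rule for the calls: active = inhibition above 20%; inactive = inhibition below 20%.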

Assay: clotrimazole potentiators killing Candida biofilms, primary screen, with clotrimazole, Alamar Blue (AID 834);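 note: preformed 24 hr biofilms exposed to compound for 48 hr; 0% = biofilm without compound and 100% = blank killed by clotrimazole plus chlorhexidine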
Conditions: C. albicans biofilm + clotrimazole, at 6 µM, active compounds read high

SMILES | inhibition [%]
COc1ccc(CN2CCCCC2C)cc1OC (stereo unspecified) | 0.38
CC(C)OC(=O)CN1C(=O)C(=O)c2ccccc21 | -1.96
OC(COc1ccc2c(c1)CCC2)CN1CCN(c2cccc(Cl)c2)CC1 (stereo unspecified) | 3.52
CC(C)(C)c1nc2ccccc2c(=O)n1N1C(=O)c2ccccc2C1=O | 1.87
CCc1ccc(NC(=O)CN2C(=O)CSC2=O)cc1 | 5.49
CC1CCN(S(=O)(=O)c2ccc(S(=O)(=O)NCc3ccco3)cc2)CC1 | 6.18
O=C(NC1CCCCC1)C1CC(=O)N(CCc2ccccc2)C1 (stereo unspecified) | 5.26
CCN1CCN(C(=O)C2(NC(=O)Nc3cccc(F)c3)CCCCC2)CC1 | -2.53
Cc1cc(C(=O)OC(C)C(=O)Nc2cccc(S(=O)(=O)N3CCOCC3)c2)c(C)o1 (stereo unspecified) | 0.93
CCOc1ccc(NC(=O)N(CC(C)C)CC(C)C)cc1 | -5.95
COc1ccc(CN(Cc2ccco2)S(=O)(=O)c2ccc(S(=O)(=O)N3CCCC3)cc2)cc1 | 1.45
COC(=O)c1ccccc1NC(=O)CN(Cc1ccc(Cl)cc1)S(C)(=O)=O | 9.25
CC(=O)NC1=NN(C(C)=O)C(C)(c2ccc(Cl)s2)S1 (stereo unspecified) | 6.61
CCc1cccc(C)c1N(C(=O)Cn1c(CO)nc2ccccc21)C(C)COC (stereo unspecified) | 2.34
COc1ccc(CCN2C(=O)C3CC=C(C)CC3C2=O)cc1OC (stereo unspecified) | 1.85
CCOC(=O)c1cnc(SCC(=O)Nc2ccccc2C(=O)OC)nc1N | 4.94
Cc1ccc(-c2noc(CSc3nnc(-c4ccncc4)n3-c3ccc(F)cc3)n2)cc1 | 5.84
CCCCNS(=O)(=O)c1ccc(S(=O)(=O)n2cnc3ccccc32)cc1 | 0.82
CCOC(=O)C(C)n1cnc2sc(C)c(C)c2c1=O (stereo unspecified) | 9.63
COC(=O)c1ccccc1Sc1c(/C=N/OCc2ccc(Cl)cc2)c(C(F)(F)F)nn1C | -1.64
Cc1ccc(NC(=O)N2CCC(c3nc4c(nnn4Cc4c(F)cccc4Cl)c(=O)[nH]3)CC2)cc1 | 5.75
Cc1ccccc1CSCCNC(=O)c1ccc(Cl)c(S(=O)(=O)N2CCOCC2)c1 | 3.05
N#CC1=C(SCc2ccc(C#N)cc2)N=C(N)C(c2nc(-c3ccccc3)cs2)C12CCCCC2 (stereo unspecified) | -2.54

SMILES | inhibition [%]
CC(c1ccco1)N(C(=O)COc1ccccc1[N+](=O)[O-])c1ccccn1 (stereo unspecified) | 7.57
CS(=O)(=O)Nc1ccc(C(=O)N2CCCC2)cc1 | 6.23
COc1ccccc1-c1nc(C#N)c(N2CCC(C(N)=O)CC2)o1 | 7.17
O=C(c1ccccc1Oc1ccccc1)N1CCN(c2ccc(F)cc2)CC1 | 6.89
Cc1ccc(S(=O)(=O)N(c2cccc(C)c2)C2CCS(=O)(=O)C2)cc1 (stereo unspecified) | 11.2
CC(C)Oc1ccc(C(=O)NC(C)(C)CO)cc1 | 0.21
FC(F)(F)c1cc(-c2ccco2)nc(NCc2ccc(Cl)cc2)n1 | -7.36
S=C1NC(c2ccccc2)=NCN1c1ccc(Br)cc1 | 5.98
Cc1ccc(/C=N/NC(=O)C2=NNC(c3ccccc3)(c3ccccc3)C2)c(O)c1 | 2.75
O=C(NCc1ccccc1)[C@@H]1CSC2c3ccccc3C(=O)N21 (stereo partly specified) | -0.55
Cc1ccc(-n2c(CNc3ccc(F)cc3)nnc2SCC(=O)N2CCOCC2)cc1 | 3.95
O=C(c1cccc(F)c1)N1CCC(O)(c2cccnc2)CC1 | 8.81
Cn1c(Cc2cccc3ccccc23)nnc1SCC(=O)N1CCN(c2cccc(Cl)c2)CC1 | 2.35
CCOc1ccc(C(=O)NC(C(=O)NCc2ccccn2)C(C)C)cc1 (stereo unspecified) | -4.48
CCn1c2ccccc2c2cc(NC(=S)N3CCOCC3)ccc21 | 5.56
CN(C)S(=O)(=O)c1ccc(N2CCCC2)c(C(=O)NCc2ccccc2)c1 | -0.61
COC(=O)c1ccccc1Oc1c(F)c(F)nc(N2CCOCC2)c1F | 8.84
COc1ccc(Nc2ncc(C(=O)N3CCN(c4ccccc4OC)CC3)c3ccccc23)cc1 | 10.1
COc1ccc(C2=NOC3(CC(=O)N(c4ccc(Cl)cc4)C3=O)C2)c(OC)c1 (stereo unspecified) | 8.25
CCN(CC)C(=O)CN(c1cccc(OC)c1)S(=O)(=O)c1ccc(C)cc1 | 3.27
CC(C)(C)C1CCc2c(sc3nc(SCC(N)=O)nc(N)c23)C1 (stereo unspecified) | 9.53
CCCCNC(=O)C1CCCNC1=O (stereo unspecified) | 1.47
O=C(NCCSCc1ccccc1)c1ccc(Cl)c(S(=O)(=O)N2CCOCC2)c1 | 9.31
